According to PubChem BioAssay AID743185 (Broad Institute, 2013):
Activity calls are given as the source filed them.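 Rule for the calls: active = ATP loss in HepG2 cells with fitted half-maximal concentration at most twice the top tested dose; inconclusive = flat curve showing moderate loss, or a poor fit; inactive = opposite effect, flat near zero, or weaker potency.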

Test: HepG2 cell cytotoxicity, dose response, cytotoxicity control, luminescence, dry powder, set 5 (AID 743185)

| Structure (SMILES) | outcome |
| --- | --- |
| O=C(N/N=C/c1c[nH]c2ccccc12)c1cccs1 | inactive |
| CSc1ccc(/C=N/NC(=O)c2ccc3nc[nH]c3c2)cc1 | inactive |
